Compound activity (PubChem)
This is a sample that favours compounds with a hit; in the whole collection about 2.1% have one here.
PME-1 Maybr inh: inhibitors of human PME-1 in Maybridge library | inhibition, % at 9 µM | recombinant PME-1, FP-Rh probe fluorescence polarization | AID 2291 | Q9Y570 | 16,000 compounds, 0.5% hits; in the data active = inhibition above about 30%
Nox1 inh: human Nox1 inhibition | HT29 cells, luminol chemiluminescence ROS | 16,000 compounds, 0.81% hits | inhibition, % at 6.7 µM | AID 1792 | Q9Y5S8
Target sequence (Q9Y5S8 whole entry, looked up): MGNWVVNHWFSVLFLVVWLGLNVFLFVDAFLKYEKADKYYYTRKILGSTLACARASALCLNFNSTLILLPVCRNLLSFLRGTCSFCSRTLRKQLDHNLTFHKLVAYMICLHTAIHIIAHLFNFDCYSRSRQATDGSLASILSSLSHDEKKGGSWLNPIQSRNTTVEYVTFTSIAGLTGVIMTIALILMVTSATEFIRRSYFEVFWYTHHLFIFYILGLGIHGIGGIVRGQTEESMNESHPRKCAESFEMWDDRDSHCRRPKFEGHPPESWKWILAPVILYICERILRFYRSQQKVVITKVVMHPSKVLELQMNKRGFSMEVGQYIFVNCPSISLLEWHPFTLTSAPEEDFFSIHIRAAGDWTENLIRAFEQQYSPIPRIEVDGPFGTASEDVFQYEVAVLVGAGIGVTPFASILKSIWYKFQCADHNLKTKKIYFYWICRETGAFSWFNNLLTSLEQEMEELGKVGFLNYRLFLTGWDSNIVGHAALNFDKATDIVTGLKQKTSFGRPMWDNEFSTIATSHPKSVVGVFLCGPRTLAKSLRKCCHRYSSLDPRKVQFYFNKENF
TLR4 MyD88 blk: inhibitors of human TLR4-MyD88 binding | 16,000 compounds, 0.06% hits | Cell-based TLR4-MyD88 binding inhibition assay | inhibition, % at 10 µM | O00206 | AID 811; in the data active = inhibition above about 45%
Luminol counter: quenches luminol chemiluminescence in Nox1 counter-screen; HRP/luminol/H2O2 chemiluminescence counterscreen; inhibition, % at 6.7 µM; 16,000 compounds, 0.4% hits; AID 1823; note: reference of the scale not given here
KOR antag MB: OPRK1 (human) antagonism, Maybridge screen | P41145 | OPRK1 cells, antagonist mode, fluorescence readout | inhibition, % at 9 µM | 16,000 compounds, 0.4% hits | AID 652031; in the data active = inhibition above about 50%
A number is an active result. Cut-off read from the data, not from the text of the source, unless noted: active = inhibition above about 75%; inactive = the rest.

How did O=C(CSCCOc1ccccc1)NCc1cccs1 do in these assays?
PME-1 Maybr inh: inactive; Nox1 inh: inactive; TLR4 MyD88 blk: inactive; Luminol counter: inactive; KOR antag MB: inactive

How did CCO/C(C)=N/OC(=O)Nc1ccc(OC(F)(F)F)cc1 do in these assays?
PME-1 Maybr inh: inactive; Nox1 inh: inactive; TLR4 MyD88 blk: inactive; Luminol counter: inactive; KOR antag MB: inactive

Results for Cc1ccc(NC(=S)NCc2ccncc2)c(C)c1 ?
PME-1 Maybr inh: inactive; Nox1 inh: inactive; TLR4 MyD88 blk: inactive; Luminol counter: inactive; KOR antag MB: inactive

Results for CSC1=N/C(=C\c2ccc([N+](=O)[O-])s2)C(=O)N1Cc1ccco1 ?
PME-1 Maybr inh: inactive; Nox1 inh: inactive; TLR4 MyD88 blk: inactive; Luminol counter: inactive; KOR antag MB: inactive

What do the screens show for `CCOC(=O)C1=C(C)N=C2SC(C)C(=O)N2C1c1cccs1` (stereo not drawn)?
PME-1 Maybr inh: inactive; Nox1 inh: inactive; TLR4 MyD88 blk: inactive; Luminol counter: inactive; KOR antag MB: inactive

What do the screens show for `O=[N+]([O-])c1ccc(N2CCc3ccccc32)cc1`?
PME-1 Maybr inh: inactive; Nox1 inh: inactive; TLR4 MyD88 blk: inactive; Luminol counter: inactive; KOR antag MB: 64.6

How did C=CCn1c(SCC(=O)N2CCc3ccccc32)nnc1-c1ccc(Cl)cc1 do in these assays?
PME-1 Maybr inh: inactive; Nox1 inh: inactive; TLR4 MyD88 blk: inactive; Luminol counter: inactive; KOR antag MB: inactive

What do the screens show for `Cc1cc(C(=O)NNC(=S)NCc2ccccc2)ccc1[N+](=O)[O-]`?
PME-1 Maybr inh: inactive; Nox1 inh: inactive; TLR4 MyD88 blk: inactive; Luminol counter: inactive; KOR antag MB: inactive

Results for Cc1cc(C)cc(NC(=O)Nc2ccc(N3CCCCC3)cc2)c1 ?
PME-1 Maybr inh: inactive; Nox1 inh: 85.2; TLR4 MyD88 blk: inactive; Luminol counter: inactive; KOR antag MB: inactive

What do the screens show for `CN1CCN(c2ccc(NS(=O)(=O)c3cccc(C(F)(F)F)c3)cc2)CC1`?
PME-1 Maybr inh: inactive; Nox1 inh: 94; TLR4 MyD88 blk: inactive; Luminol counter: inactive; KOR antag MB: inactive

What do the screens show for `COC(=O)c1ccc(S(=O)(=O)NNc2c(Cl)cncc2Cl)n1C`?
PME-1 Maybr inh: inactive; Nox1 inh: inactive; TLR4 MyD88 blk: inactive; Luminol counter: inactive; KOR antag MB: inactive

What do the screens show for `CC(C)(C)c1cc(-c2nnc(C3CC3)o2)n(Cc2ccc(F)cc2)n1`?
PME-1 Maybr inh: inactive; Nox1 inh: inactive; TLR4 MyD88 blk: inactive; Luminol counter: inactive; KOR antag MB: inactive

How did COc1ccccc1NS(=O)(=O)c1ccccc1[N+](=O)[O-] do in these assays?
PME-1 Maybr inh: inactive; Nox1 inh: inactive; TLR4 MyD88 blk: inactive; Luminol counter: inactive; KOR antag MB: inactive

What do the screens show for `O=C(NNc1nc(-c2cccs2)ns1)c1cccc(C(F)(F)F)c1`?
PME-1 Maybr inh: inactive; Nox1 inh: 104.4; TLR4 MyD88 blk: inactive; Luminol counter: inactive; KOR antag MB: inactive

What do the screens show for `CCOC(=O)c1cc(C#N)c(N2CCC(C(=O)OCC)CC2)nc1C(F)(F)F`?
PME-1 Maybr inh: inactive; Nox1 inh: inactive; TLR4 MyD88 blk: inactive; Luminol counter: inactive; KOR antag MB: inactive

Results for CC1CN(c2ccc(NS(=O)(=O)c3ccccc3)cc2C(=O)O)CC(C)O1 (stereo not drawn) ?
PME-1 Maybr inh: inactive; Nox1 inh: 83.8; TLR4 MyD88 blk: inactive; Luminol counter: inactive; KOR antag MB: inactive

Results for O=C(NNC(=O)c1cccc(C(F)(F)F)c1)c1ccncc1 ?
PME-1 Maybr inh: inactive; Nox1 inh: inactive; TLR4 MyD88 blk: inactive; Luminol counter: inactive; KOR antag MB: inactive

How did O=C1c2ccc(Cl)c3c(N4CCSCC4)ccc(c23)C(=O)N1c1ccccc1 do in these assays?
PME-1 Maybr inh: inactive; Nox1 inh: inactive; TLR4 MyD88 blk: inactive; Luminol counter: inactive; KOR antag MB: 57.8

How did N=C(N)N=N/C=C/C=C/c1ccccc1 do in these assays?
PME-1 Maybr inh: inactive; Nox1 inh: inactive; TLR4 MyD88 blk: inactive; Luminol counter: inactive; KOR antag MB: inactive

How did COc1ccc(Br)c(C(=O)/C(C#N)=N/Nc2ccc(F)cc2)c1 do in these assays?
PME-1 Maybr inh: 36.8; Nox1 inh: inactive; TLR4 MyD88 blk: inactive; Luminol counter: inactive; KOR antag MB: inactive

Results for S=c1[nH]nc(CSc2nc(-c3ccccc3)cn2-c2ccccc2)n1-c1ccccc1 ?
PME-1 Maybr inh: inactive; Nox1 inh: inactive; TLR4 MyD88 blk: inactive; Luminol counter: inactive; KOR antag MB: inactive

Results for O=C(CO)c1ccc(F)cc1 ?
PME-1 Maybr inh: inactive; Nox1 inh: inactive; TLR4 MyD88 blk: inactive; Luminol counter: inactive; KOR antag MB: inactive

What do the screens show for `Cc1ccc(/C=c2\sc3nnc(-c4ccco4)n3c2=O)o1`?
PME-1 Maybr inh: inactive; Nox1 inh: inactive; TLR4 MyD88 blk: inactive; Luminol counter: inactive; KOR antag MB: inactive

How did COc1ccc(SCCc2nnc(-c3ccccc3)o2)cc1 do in these assays?
PME-1 Maybr inh: inactive; Nox1 inh: inactive; TLR4 MyD88 blk: inactive; Luminol counter: inactive; KOR antag MB: inactive

Results for CCOC(=O)c1cc(C(=O)OC)c(C)nc1N1CCC(NC2CCCCC2O)CC1 (stereo not drawn) ?
PME-1 Maybr inh: inactive; Nox1 inh: inactive; TLR4 MyD88 blk: inactive; Luminol counter: inactive; KOR antag MB: 91.7

What do the screens show for `Cc1nnsc1-c1n[nH]c(=S)n1C1CC1`?
PME-1 Maybr inh: inactive; Nox1 inh: inactive; TLR4 MyD88 blk: inactive; Luminol counter: 98.8; KOR antag MB: inactive

How did NC(=O)c1cc2c(c([N+](=O)[O-])c1)-c1c(cc(C(N)=O)cc1[N+](=O)[O-])C2=O do in these assays?
PME-1 Maybr inh: 37.8; Nox1 inh: inactive; TLR4 MyD88 blk: inactive; Luminol counter: inactive; KOR antag MB: inactive

What do the screens show for `Cc1cc(Sc2ccc([N+](=O)[O-])c(O)c2)c(C)cc1Cl`?
PME-1 Maybr inh: inactive; Nox1 inh: inactive; TLR4 MyD88 blk: inactive; Luminol counter: inactive; KOR antag MB: inactive

What do the screens show for `O=C(c1cnn(-c2ccc(Cl)cc2)c1C(F)(F)F)N1CCN(c2ncnc3ccsc23)CC1`?
PME-1 Maybr inh: inactive; Nox1 inh: inactive; TLR4 MyD88 blk: inactive; Luminol counter: inactive; KOR antag MB: 80

How did S=c1[nH]nc(Cc2n[nH]c(=S)n2-c2ccccc2)n1-c1ccccc1 do in these assays?
PME-1 Maybr inh: inactive; Nox1 inh: inactive; TLR4 MyD88 blk: inactive; Luminol counter: 95; KOR antag MB: inactive

Results for CCOC(=O)/C(=C\Nc1ccc(Cl)cc1)[N+](=O)[O-] ?
PME-1 Maybr inh: inactive; Nox1 inh: inactive; TLR4 MyD88 blk: inactive; Luminol counter: inactive; KOR antag MB: inactive

Results for O=S(=O)(Nc1ccc(N2CCCCC2)cc1)c1ccccc1 ?
PME-1 Maybr inh: inactive; Nox1 inh: 101; TLR4 MyD88 blk: inactive; Luminol counter: inactive; KOR antag MB: inactive

Results for COc1ccc(NC(=O)Nc2cc(C)cc(C)c2)cn1 ?
PME-1 Maybr inh: inactive; Nox1 inh: inactive; TLR4 MyD88 blk: inactive; Luminol counter: inactive; KOR antag MB: inactive

How did O=[N+]([O-])c1c(Sc2ccc(Cl)cc2)ccc2nsnc12 do in these assays?
PME-1 Maybr inh: inactive; Nox1 inh: inactive; TLR4 MyD88 blk: inactive; Luminol counter: inactive; KOR antag MB: 69

What do the screens show for `CCCCCC[n+]1ccccc1/C=C/c1ccc(N(C)C)cc1`?
PME-1 Maybr inh: inactive; Nox1 inh: inactive; TLR4 MyD88 blk: 63.6; Luminol counter: inactive; KOR antag MB: 71.5

Results for C=CCn1c(SCC(=O)NNC(=S)NC)nnc1-c1ccccc1 ?
PME-1 Maybr inh: inactive; Nox1 inh: inactive; TLR4 MyD88 blk: inactive; Luminol counter: 89; KOR antag MB: inactive
